Screens from PubChem BioAssay.
Most compounds without a hit are left out; they make up all but 1.4% or so of the library.
LYP act – activators of human LYP (PTPN22) phosphatase; Q9Y2R2; recombinant LYP, DiFMUP fluorescence; 0 = plate median, 100 = signal doubled; activation, % at 2 µM; hit rate 0.11% among 96,000; AID 697;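 active means activation at 2 µM above a set limit, the mean plus 5 SD, cut at about 37% in these data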
S1P2 agonist – activates the human S1P2 receptor. activation, % at 4.5 µM. S1P2-expressing cell line, agonist reporter read-out. AID 729. hit rate 0.46% among 97,000; in the data active means activation above about 16%;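 further: 0% = vehicle low control and 100% = maximal reference agonist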
Target sequence (O95136 whole entry, looked up): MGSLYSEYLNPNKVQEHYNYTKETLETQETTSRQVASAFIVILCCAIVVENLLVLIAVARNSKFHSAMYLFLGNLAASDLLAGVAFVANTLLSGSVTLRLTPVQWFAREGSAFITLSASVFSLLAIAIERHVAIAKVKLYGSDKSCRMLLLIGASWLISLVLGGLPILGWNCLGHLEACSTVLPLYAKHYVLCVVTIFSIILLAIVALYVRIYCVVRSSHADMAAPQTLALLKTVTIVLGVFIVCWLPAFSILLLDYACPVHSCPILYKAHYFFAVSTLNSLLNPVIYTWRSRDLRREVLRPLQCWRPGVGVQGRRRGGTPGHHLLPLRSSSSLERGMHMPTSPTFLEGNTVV
GALR2 ag – agonists of human galanin receptor 2 (GALR2); O43603; AID 803; activation, % (test concentration not listed); hit rate 0.48% among 140,000; GALR2-expressing cells, agonist activation read-out; in the data active means activation above about 5%, passing the limit was not always enough;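 further: 0% = vehicle buffer wells and 100% = reference agonist at full effect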
S1P2 blocker – antagonists of human S1P2 receptor; cell-based S1P2 antagonist assay, inhibition at 5 uM; inhibition, % at 5 µM; hit rate 0.21% among 97,000; AID 736; in the data active means inhibition above about 45%;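 further: CRE beta-lactamase reporter cells expressing human S1P2 stimulated with S1P; 0% = agonist at EC80 alone and 100% = agonist plus reference antagonist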
GALR2 blocker – antagonists of human galanin receptor 2 (GALR2); hit rate 0.39% among 140,000; GALR2-expressing cells, antagonist mode; O43603; inhibition, % at 4 µM;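 further: cells stimulated with galanin 1-16 at roughly its EC80; 0% = agonist challenge control and 100% = basal control without agonist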
PTPN22 inh 2 – inhibitors of human LYP (PTPN22) phosphatase; Q9Y2R2; recombinant LYP catalytic domain, DiFMUP fluorescence; inhibition, % at 2 µM; hit rate 0.21% among 96,000;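 active means inhibition at 2 µM at or above a set limit, the screen mean plus 3 SD, cut at about 24% in these data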;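 further: 0% = DMSO with enzyme and 100% = enzyme fully blocked by orthovanadate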
GALR2 blk conf – GALR2 (human) antagonism confirmed; shares compounds with GALR2 blocker; GALR2-expressing cells, antagonist mode, inhibition; inhibition, % at 4 µM; hit rate 60% among 480;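 further: cells stimulated with galanin at about its EC80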
BLA inhib ctr – beta-lactamase inhibition, GALR2 counterscreen; CHO NFAT-BLA reporter, beta-lactamase FRET, thapsigargin-stimulated; inhibition, % at 4.2 µM; shares compounds with GALR2 blocker; AID 867; hit rate 36% among 480;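 active means inhibition above the mean inhibition across tested compounds plus 3 SD, cut at about 27% in these data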;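 further: 0% = 500 nM thapsigargin stimulated wells and 100% = unstimulated BSA only wells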
The depositor's hits bear a star; / = no result shown. Unless noted, no stated cut-off is given here; in the data, active means inhibition above about 27%; inactive means the rest.

SMILES	LYP act	S1P2 agonist	GALR2 ag	S1P2 blocker	GALR2 blocker	PTPN22 inh 2	GALR2 blk conf	BLA inhib ctr
O=C(OCn1ncc(Cl)c(Cl)c1=O)c1ccc(C(F)(F)F)cc1	-13	-10	-4	24	34*	15	43*	12
N#C/C(=C\c1cc(Cl)cc(Cl)c1O)C(=O)NC1CCCCC1	-6	-7	-2	14	-18	11	/	/
CC(C)c1ccccc1NC(=O)COC(=O)Cc1ccsc1	/	/	0	/	4	/	/	/
COC(=O)c1cc(C(C)=O)n2ccccc12	7	2	0	-20	-10	-6	/	/
COc1ccc(C(=O)/C(=C\c2ccco2)N2C=CC=CC2=C(C#N)C#N)cc1	4	2	-1	40	42*	-1	52*	49*
CS(=O)(=O)c1nc(-c2ccco2)cc(C(F)(F)F)n1	-12	-8	3	24	27*	10	53*	44*
O=C(C#Cc1ccccc1)c1cccc([N+](=O)[O-])c1	6	-12	1	67*	34*	-6	72*	75*
CCc1ccccc1NC(=O)CSc1nc2n[nH]c(C)c2c(=N)n1-c1ccc(OC)cc1	/	/	-1	/	16	/	/	/
Cc1ccsc1/C=N/Nc1nc2ccccc2[nH]1	/	/	-1	/	32*	/	38*	12
O=C1Nc2ccccc2/C1=N\c1sc2c(c1C(=O)Nc1ccccc1)CCCC2	-9	-8	-4	-2	29*	8	5	-5
CC(=O)Nc1ccc(Nc2ncnc3c2cnn3-c2cccc(C)c2)cc1	-4	-7	-1	-7	3	6	/	/
CC(OC(=O)CC(NC(=O)c1ccccc1Cl)c1ccccc1)C(=O)Nc1cccc(Cl)c1Cl (configuration not stated)	/	/	-3	/	-4	/	/	/
COc1ccc(NC(=O)c2cccs2)cc1	24	-5	-2	1	19	-24	/	/
CCOc1ccc(C(=O)c2cc([N+](=O)[O-])ccc2N2CCOCC2)cc1	/	/	2	/	51*	/	30*	68*
COc1ccccc1N1CCN(C(=O)C2CC=CCC2C(=O)O)CC1 (configuration not stated)	2	-9	0	8	-3	2	/	/
COc1ccccc1Nc1nc(-c2c(C)[nH]c3ccccc23)cs1	/	/	2	/	30*	/	18	15
Cc1cccnc1Nc1nc(-c2ccccn2)cs1	-2	0	-1	12	27*	4	51*	31*
Cc1ccc(NC(=O)NNC(=O)c2cccs2)cc1	/	/	-1	/	4	/	/	/
COc1ccccc1N=Nc1nc(-c2ccccc2)c(-c2ccccc2)[nH]1	/	/	4	/	22	/	/	/
Oc1ccccc1N=Nc1nc(-c2ccccc2)c(-c2ccccc2)[nH]1	-4	-3	-2	9	29*	0	34*	15
COc1ccc(C(=O)c2sc3nc(-c4ccc(OC)cc4)ccc3c2N)cc1	/	/	-1	/	6	/	/	/
CCOC(=O)c1cc(-c2ccccc2)sc1NC(=O)c1cc(OC)c(OC)c(OC)c1	/	/	-1	/	3	/	/	/
Cc1ccc(S(=O)(=O)NCc2ccncc2)cc1	-2	0	-1	37	31*	-1	39*	5
COc1cccc(/C=N/NC(=O)c2cc(-c3cccn3C)n[nH]2)c1O	/	/	-2	/	28*	/	27*	12
CCC(=O)Nc1ccc(N2CCN(S(C)(=O)=O)CC2)cc1	/	/	1	/	-2	/	/	/
Cc1cc(C(=O)Cn2ncc(Cl)c(Cl)c2=O)c(C)n1CC(F)(F)F	/	/	0	/	20	/	/	/
O=C1C=CC(O)(c2cc(=O)c3c(O)cc(O)cc3o2)C=C1	/	/	-2	/	90*	/	83*	39*
COc1cccc(Cn2c(NCc3ccco3)nc3c2c(=O)n(C)c(=O)n3C)c1	/	/	-1	/	28*	/	19	3
CCN(CC)c1ccc(NC(=O)COC(=O)/C=C/c2nc3ccccc3s2)cc1	/	/	0	/	-5	/	/	/
